Laboratory results reported in PubChem BioAssay (NCI).
The panel holds about 79,000 compounds, 15% with a hit somewhere; the sample as a whole holds those more often. Calls of active or inactive are those of the source. Cut-off read from the data, not from the text of the source: active = growth inhibition above about 70%; inactive = the rest.

How the values were obtained:
[1] = NCI Yeast Anticancer Drug Screen. Data for the wt1 strain (AID 149);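 note: 0% = growth of vehicle-treated wt1 cultures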; conditions: S. cerevisiae wt1 strain (SPY 50644) growth inhibition, active compounds read high
How it was run: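 Compounds are added to wt1 yeast cultures. Growth is then measured. Inhibition is expressed relative to vehicle-treated controls.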

[2] = NCI Yeast Anticancer Drug Screen. Data for the rad50 strain (AID 155);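 note: 0% = growth of vehicle-only cultures of the same strain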; conditions: S. cerevisiae rad50 strain growth inhibition, active compounds read high
How it was run: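 Inhibition values express reduced yeast growth in compound-treated cultures relative to vehicle-treated controls.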

[3] = NCI Yeast Anticancer Drug Screen. Data for the mec2-1 strain (AID 157); conditions: S. cerevisiae mec2-1 strain, active compounds read high
How it was run: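 Compounds were applied to mec2-1 yeast cells. Their growth was then compared with that of vehicle-treated cultures to give growth inhibition.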

[4] = NCI Yeast Anticancer Drug Screen. Data for the rad14 strain (AID 159);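 note: 0% = growth of vehicle-treated control cultures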; conditions: S. cerevisiae rad14 strain growth inhibition, active compounds read high
How it was run: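 A mutant yeast strain defective in DNA damage repair is treated with compound; inhibition of its growth is scored against untreated, vehicle-exposed cultures.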

[5] = NCI Yeast Anticancer Drug Screen. Data for the sgs1 mgt1 strain (AID 161);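 note: 0% = growth of cultures given vehicle only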; conditions: S. cerevisiae sgs1 mgt1 strain, active compounds read high
How it was run: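 This yeast growth screen uses a strain with defined DNA-repair lesions; compound-treated growth is compared with vehicle-treated growth.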

[6] = NCI Yeast Anticancer Drug Screen. Data for the cln2 rad14 strain (AID 165);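 note: 0% = growth equal to vehicle treated cultures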; conditions: S. cerevisiae cln2 rad14 strain, active compounds read high
How it was run: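 Strain: cln2 rad14 yeast, altered in cell cycle control and DNA damage repair. Read-out: growth inhibition vs vehicle.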

[7] = NCI Yeast Anticancer Drug Screen. Data for the bub3 strain (AID 167); conditions: S. cerevisiae bub3 mutant strain, active compounds read high
How it was run: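 Steps: expose the mutant yeast strain to compound; grow alongside vehicle-treated cultures; measure growth; express inhibition against the vehicle cultures.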

[8] = NCI Yeast Anticancer Drug Screen. Data for the wt2 strain (AID 169);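 note: 0% = growth of vehicle-treated yeast cultures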; conditions: S. cerevisiae wt2 strain growth inhibition, active compounds read high
How it was run: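 Growth of compound-treated yeast is measured and expressed as inhibition relative to vehicle-only controls.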

[9] = NCI Yeast Anticancer Drug Screen. Data for the mlh1 strain (AID 171);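 note: 0% = growth of vehicle-treated control cultures of the same strain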; conditions: S. cerevisiae mlh1 strain growth inhibition, active compounds read high
How it was run: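 Test agents were incubated with yeast bearing a defined DNA damage repair or cell cycle control alteration; values are growth inhibition normalised to vehicle-treated cultures.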

[10] = NCI Yeast Anticancer Drug Screen. Data for the sgs1 strain (AID 173);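 note: 0% = growth of vehicle-only control cultures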; conditions: S. cerevisiae sgs1 mutant, active compounds read high
How it was run: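 Strain with an altered DNA repair or cell cycle pathway exposed to compound. Growth then measured. Value = inhibition versus vehicle control.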

[11] = NCI Yeast Anticancer Drug Screen. Data for the rad18 strain (AID 177); conditions: S. cerevisiae rad18 mutant growth inhibition, active compounds read high
How it was run: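 DNA-repair-defective yeast; compound treatment; growth inhibition scored against vehicle.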

[12] = NCI Yeast Anticancer Drug Screen. Data for the rad50EPP+ strain (AID 151);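 note: 0% = growth of vehicle-treated control cultures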; conditions: S. cerevisiae rad50 mutant strain, active compounds read high
How it was run: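 Measured: growth inhibition of rad50EPP+ yeast. Reference: vehicle-treated controls. Screen uses strains with defined genetic alterations in DNA damage repair or cell cycle control.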

[13] = NCI Yeast Anticancer Drug Screen. Data for the mlh1 rad18 strain (AID 175); conditions: S. cerevisiae mlh1 rad18 strain growth inhibition, active compounds read high
How it was run: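 A repair-deficient yeast strain is exposed to test compound, and growth is scored relative to vehicle-treated controls.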

[14] = at 5.0 µM (retest, dose inferred, filed as 0.5)
[15] = at 50.0 µM (retest, dose inferred, filed as 5.0)

Measured: growth inhibition

O=C1CC(=O)N(C2CCCCC2)C(=O)N1c1ccccc1S(=O)(=O)Oc1ccccc1
active: [2]; [15] 99% | [3]; [15] 99% | [6]; [15] 80%
inactive: [1]; at 1.2 µM 1% | [1]; at 3.7 µM -5% | [1]; at 11.0 µM -14% | [1]; at 33.0 µM 12% | [1]; at 100.0 µM 51% | [2]; at 1.2 µM -12% | [2]; at 3.7 µM -3% | [2]; [14] 66% | [2]; at 11.0 µM -12% | [2]; at 33.0 µM 5% | [2]; at 50.0 µM 38.6% | [2]; at 100.0 µM 33% | [3]; at 1.2 µM 11% | [3]; at 3.7 µM 0% | [3]; [14] 69% | [3]; at 11.0 µM -18% | [3]; at 33.0 µM 13% | [3]; at 50.0 µM 41% | [3]; at 100.0 µM 36% | [4]; at 1.2 µM -18% | [4]; at 3.7 µM -22% | [4]; at 11.0 µM -26% | [4]; at 33.0 µM -18% | [4]; at 100.0 µM 18% | [5]; [14] 3% | [5]; [15] 31% | [5]; at 50.0 µM 54.4% | [6]; [14] 60% | [6]; at 50.0 µM 68% | [7]; at 1.2 µM -13% | [7]; at 3.7 µM 0% | [7]; [14] 25% | [7]; at 11.0 µM 2% | [7]; at 33.0 µM 7% | [7]; [15] 42% | [7]; at 50.0 µM 58.4% | [7]; at 100.0 µM 32% | [8]; at 1.2 µM 0% | [8]; at 3.7 µM -33% | [8]; at 11.0 µM -27% | [8]; at 33.0 µM -3% | [8]; at 100.0 µM 41% | [9]; at 1.2 µM -10% | [9]; at 3.7 µM -19% | [9]; at 11.0 µM -11% | [9]; at 33.0 µM 7% | [9]; at 100.0 µM 46% | [10]; at 1.2 µM -7% | [10]; at 3.7 µM -5% | [10]; at 11.0 µM -1% | [10]; at 33.0 µM 20% | [10]; at 100.0 µM 56% | [11]; at 1.2 µM -15% | [11]; at 3.7 µM -13% | [11]; at 11.0 µM -19% | [11]; at 33.0 µM -18% | [11]; at 100.0 µM 12%

COC(=O)c1cccc(C)c1C(=O)c1c(C)cc(C)cc1C
active: [12]; at 100.0 µM 76% | [2]; at 100.0 µM 76% | [3]; at 100.0 µM 72% | [13]; [15] 82%
inactive: [1]; at 1.2 µM 0% | [1]; at 3.7 µM 1% | [1]; at 11.0 µM -2% | [1]; at 33.0 µM 5% | [1]; at 100.0 µM 53% | [12]; at 1.2 µM -6% | [12]; at 3.7 µM 6% | [12]; at 11.0 µM 5% | [12]; at 33.0 µM 26% | [2]; at 1.2 µM -1% | [2]; at 3.7 µM 1% | [2]; [14] -10% | [2]; at 11.0 µM 5% | [2]; at 33.0 µM 28% | [2]; [15] 52% | [2]; at 50.0 µM 15.5% | [3]; at 1.2 µM -3% | [3]; at 3.7 µM -1% | [3]; [14] 3% | [3]; at 11.0 µM 4% | [3]; at 33.0 µM 21% | [3]; [15] 59% | [3]; at 50.0 µM 22.8% | [4]; at 1.2 µM 0% | [4]; at 3.7 µM 0% | [4]; at 11.0 µM 5% | [4]; at 33.0 µM 20% | [4]; at 100.0 µM 47% | [5]; [14] -7% | [5]; [15] 25% | [5]; at 50.0 µM 25.1% | [6]; [14] -25% | [6]; [15] 15% | [6]; at 50.0 µM 25.2% | [7]; at 1.2 µM 0% | [7]; at 3.7 µM -2% | [7]; [14] 9% | [7]; at 11.0 µM -3% | [7]; at 33.0 µM 4% | [7]; [15] 22% | [7]; at 50.0 µM 16.8% | [7]; at 100.0 µM 62% | [9]; at 1.2 µM -1% | [9]; at 3.7 µM 2% | [9]; at 11.0 µM 6% | [9]; at 33.0 µM 19% | [9]; at 100.0 µM 59% | [10]; at 1.2 µM 1% | [10]; at 3.7 µM 3% | [10]; at 11.0 µM 7% | [10]; at 33.0 µM 25% | [10]; at 100.0 µM 65% | [13]; [14] 4% | [13]; at 50.0 µM 15.7% | [11]; at 1.2 µM 4% | [11]; at 3.7 µM 7% | [11]; at 11.0 µM 10% | [11]; at 33.0 µM 28% | [11]; at 100.0 µM 67%
